Experimental data as given in PubChem BioAssay (NCATS).
Values without a mark were called inactive. Calls follow the shape of the dose curve; as a rule, active = well fitted cell-killing curve with a large enough effect; inconclusive = small, poorly fitted or top-dose-only effect; inactive = flat fitted curve, though single readings scatter.

assay: MultiTox-Fluor Cytotoxicity Assay - LYMP1-003 - Live Cells (AID 962); settings: LYMP1-003 lymphoblastoid cells, MultiTox-Fluor live-cell protease fluorescence; series mostly up to 92.2 µM; activity change, negative = fewer live cells: at the top concentration;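 also: 0% = DMSO only and full loss = 92 µM tetraoctylammonium bromide; cytotoxic hits lower the live-cell protease signal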
Excerpt: NIH Chemical Genomics Center [NCGC]
NIH Molecular Libraries Screening Centers Network [MLSCN]
National Institutes of Environmental Health Sciences [NIEHS]
National Toxicology Program [NTP]
We have developed a 1536-well cell-based assay for quantitative high throughput screening (qHTS) against a number of cell lines to determine in vitro cytotoxicity of small molecules. This particular assay uses a human lymphoblastoid cell line (LYMP1-003) purchased from Coriell Institute.
NCGC Assay Protocol Summary:
The MultiTox-Fluor Cytotoxicity Assay (Promega) is a homogeneous method to simultaneously measure the relative number of live and dead cells in culture by detecting changes in cell membrane integrity. There are two fluorogenic peptide substrates in the assay reagent. Viable cells are determined when the cell-permeant substrate (GF-AFC) enters the cell and is cleaved by protease from live cells resulting in liberated fluorophore. This live-cell protease activity restricted to viable cells is proportional to cell number. The dead cells are determined by using fluorogenic cell-impermeant peptide substrate (bis-AAF-R110) which cleaved by dead cell proteases leaking from damaged cell membrane.
Using the MultiTox-Fluor Cytotoxicity Assay, the relative number of live cells was measured in the lymphoblastoid cell line with complete culture medium following compound treatment for 16 hours. The assay was performed in opaque black Kalypsys 1536-well plates. In the screen, tetraoctylammonium bromide was used as positive control. Library compounds were measured for their ability to cause acute toxicity in the cell line, as reflected by a decrease in live cell protease activity, in a concentration-dependent manner. […] AC50 values were determined from concentration-response data modeled with the standard Hill equation.
qHTS protocol for MultiTox-Fluor Cytotoxicity assay
[Step] [Parameter] [Value] [Description]
1. Reagent; 5 uL; 2500 lymphoblastoid cells/well
2. Time; 5 hr; 37 C incubation
4. Controls; 23 nL; Tetraoctylammonium bromide 6.4pM to 92 uM
5. Time; 16 hr; 37 C incubation
6. Reagent; 5 uL; MuliTox-Fluor Assay reagent
7. Time; 60 min; Room Temperature
8. Detection; live-cell fluorescence (Ex/Em=405/510); EnVision plate reader
Keywords: cell viability, cytotoxicity, lymphoblastoid cell line, fluorescence, NTPHTS, NTPHTS_NCGC, NIEHS, EPA, DSSTox, MLSMR, MLSCN, NIH Roadmap, qHTS, NCGC

| SMILES | activity change, negative = fewer live cells |
| --- | --- |
| CC(C#N)CCC#N (stereo not given) | -1.8% |
| O=C(Cl)OCc1ccccc1 | 1.89% |
| CN(C)c1ccc(N=Nc2ccccc2)cc1 | -23.2% |
| Cc1cc(Cl)ccc1O | -2.09% |
| CC1CC(=O)O1 (stereo not given) | -7.92% |
| C=CC(=O)OCCO | -7.86% |
| O=C(Cc1ccccc1)OCc1ccccc1 | -3.56% |
| CCCCCC[N+](=O)[O-] | -4.38% |
| CCOP(=S)(OCC)SCCSCC | -1.51% |
| O=[N+]([O-])c1cccc(O)c1 | -3.48% |
| C=CC(=O)OCC(C)C | -3.62% |
| Clc1ccc(C(Cl)(Cl)Cl)cc1Cl | -3.29% |
| FC(Cl)(Cl)Cl | -7.32% |
| ClCC(Cl)Cl | -9.84% |
| CC(C)(COCC1CO1)COCC1CO1 (stereo not given) | -2.67% |
| Clc1ccccc1 | -4.52% |
| O=Cc1ccc(Cl)cc1Cl | -2.25% |
| Cc1ccc(N=C=O)cc1N=C=O | -6.78% |
| O=C(O)C(Cl)Br (stereo not given) | -10.7% |
| O=C(O)C(Br)CBr (stereo not given) | -5.31% |

| SMILES | activity change, negative = fewer live cells |
| --- | --- |
| COP(=S)(OC)SCn1nnc2ccccc2c1=O | -52.3% |
| BrCCc1ccccc1 | -4.31% |
| O=[N+]([O-])c1ccc(O)c([N+](=O)[O-])c1 | -14.1% |
| Nc1ccc([N+](=O)[O-])cc1[N+](=O)[O-] | -12.4% |
| CC(Cl)CCl (stereo not given) | 0.0904% |
| Clc1cccc(Cl)c1Cl | -3.44% |
| C/C=C/C=O | -3.8% |
| OCC(Cl)CCl (stereo not given) | -1.14% |
| S=C1NCCN1 | -3.54% |
| N#CCCCCC#N | 8.25% |
| N#C/C=C/C#N | -8.63% |
| CC(C)[N+](=O)[O-] | -3.21% |
| Cc1ccccc1[N+](=O)[O-] | -3.34% |
| C=CCBr | -3.9% |
| c1ccc(Nc2ccc(Nc3ccccc3)cc2)cc1 | -9.24% |
| ClCCBr | -2.21% |
| Nc1c(Br)cc([N+](=O)[O-])cc1[N+](=O)[O-] | -11.6% |
| ClC=CCl | -5.21% |
| c1ccc(OCC2CO2)cc1 (stereo not given) | -4.63% |
| Cc1ccc2c(c1N)C(=O)c1ccccc1C2=O | -19.6% |
